Screening results as filed in PubChem BioAssay.
An excerpt weighted towards active compounds, which were near 3% of everything screened.
Vif inh: blocks HIV Vif function | HEK293T cells, Vif self-association by quenched fluorescence, imaging, 24 h | inhibition, % at 7.49 µM | hit rate 0.35% among 340,000 | AID 602346; in the data active means inhibition above about 50%, passing the limit was not always enough
esBAF inh: SWI/SNF esBAF complex inhibition. mouse ES cells, Bmi1-luciferase knock-in reporter, 24 h; 100% = twice the neutral-well signal. hit rate 2% among 350,000. AID 602393. reporter increase, % at 12.5 µM; in the data active means activation above about 40%;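 further: a rise in the Bmi1 reporter signal indicates esBAF inhibition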
MITF act: increases MITF-driven TRPM1 promoter luciferase signal; SK-MEL-5 TRPM1-promoter luciferase, 24 h; % of positive control, neutral wells = 0; activation, % at 12.5 µM; hit rate 0.75% among 300,000;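 active means mean activation of at least 80% with every replicate also reaching 80%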
N-glyco inh: blocks N-linked glycosylation in D54 reporter cells; AID 588692; D54 ERlucT glycosylation luciferase reporter, 24 h; percent of 100 nM tunicamycin response; hit rate 0.23% among 360,000; reporter increase, % at 12.5 µM;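 active means mean luciferase reporter signal, scaled so untreated is 0 and the glycosylation-blocking control 100, at or above a set limit in every replicate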;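 further: luciferase carries N-glycosylation sites so blocking glycosylation raises the light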
PfHsp90 set2: inhibits growth of yeast expressing Plasmodium falciparum Hsp90; inhibition, % at 9.4 µM; hit rate 0.32% among 310,000; S. cerevisiae expressing PfHsp90, BacTiter-Glo ATP, 48 h; yeast lacking PDR1 and PDR3 efflux regulators;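 active means every replicate shows inhibition above about 80%, whatever the replicate mean, limit read from the data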
Wnt bcat act: activates Wnt/beta-catenin signaling in a reporter cell assay; activator, plate reader; activation, % at 9.35 µM; hit rate 1.2% among 300,000; in the data active means activation above about 30%, passing the limit was not always enough
Hits are given with their value; – = inactive; ? = inconclusive; · = no result shown.

SMILES	Vif inh	esBAF inh	MITF act	N-glyco inh	PfHsp90 set2	Wnt bcat act
Cc1ccc(C(=O)NCC(=O)OCc2csc(-c3ccccc3)n2)cc1	–	·	–	–	–	–
CCOC(=O)C1CCCN(C(=O)CSCc2ccccc2)C1 (stereo unspecified)	·	48	–	–	–	–
CCCCCCOC(=O)C(C#N)c1nc2ccccc2nc1N1CCOCC1 (stereo unspecified)	181.8	–	–	–	–	·
Cc1cccc(C)c1NC(=O)CCCSc1nnc(-c2ccc(Cl)cc2)n1-c1ccccc1	–	·	–	–	–	·
CC1(C)Oc2ccc3ccc(=O)oc3c2[C@@H](O)[C@@H]1O	–	–	–	–	–	–
CCn1c(-c2ccc(C(C)(C)C)cc2)n[nH]c1=S	–	–	–	–	–	·
CSc1ncc(C(=O)O)c(C)n1	–	–	–	–	–	–
CCCNC(=O)COc1ccc2c(=O)c(Oc3ccccc3F)coc2c1	–	·	–	–	–	–
CC(C)(C)C(=O)CSc1nnc(Nc2ccccc2)s1	–	74	–	–	–	–
CCCCCCCCCC[n+]1cccc(C(=O)N(CC)CC)c1	–	–	–	–	–	·
CCCN(CCC)c1ncnc2c1cnn2-c1ccc(OC)cc1	–	–	128	–	–	·
O=C(O)CN1C(=O)/C(=C\c2cccc(OC(=O)c3ccco3)c2)SC1=S	–	–	–	–	–	–
CC(C)(C)c1ccc(C(=O)CC(Sc2ccc(Cl)cc2)C(=O)O)cc1 (stereo unspecified)	–	·	–	–	81	–
COC(=O)COc1cccc(NS(=O)(=O)c2cccc([N+](=O)[O-])c2)c1	–	·	–	–	–	·
COC(=O)c1c(-c2ccc(OC)cc2)sc2ccc(N3CCOCC3)cc12	–	42.2	–	–	–	–
Nc1nnc(SCCCOc2ccc(F)cc2)s1	–	–	–	–	–	–
O=C(/C=C/c1cccc([N+](=O)[O-])c1)c1ccc([N+](=O)[O-])o1	?	–	–	–	125	–
CC(=O)NC(CC(=O)OCC(=O)c1ccc(NC(=O)CC(C)C)cc1)c1ccccc1 (stereo unspecified)	–	–	–	–	·	–
CCc1ccc(N(C(=O)c2ccco2)C(C(=O)NC2CCCC2)c2ccco2)cc1 (stereo unspecified)	·	50	–	–	–	·
CCN(CC)S(=O)(=O)c1ccc(-c2nnc(SCC(=O)N3CCc4ccccc43)o2)cc1	–	–	–	?	–	·
O=C(O)c1ccc2c(c1)OCCCO2	–	–	–	–	–	–
Cc1ccc(/C=C(\C#N)C(=O)Nc2ccccn2)o1	–	62.8	103.2	–	–	–
[O-]/[N+](=C\c1ccco1)c1ccc(Cl)cc1	–	88.2	–	–	–	–
O=C(c1cccs1)N1CCOCC1	–	–	–	–	–	·
Nc1ccccc1C(=O)Nc1cccc2ccccc12	–	65.1	·	–	–	–
SMILES	Vif inh	esBAF inh	MITF act	N-glyco inh	PfHsp90 set2	Wnt bcat act
Cc1ccc(C(=O)c2cncc(Br)c2)cc1	–	–	–	–	–	–
O=C(NC(=S)Nc1cccc2[nH]ncc12)c1ccccc1	–	–	–	–	–	–
CCCCSc1nc2c([nH]1)c(=O)n(C)c(=S)n2C	–	·	–	–	–	–
C[C@@H](C(=O)Nc1ccc2c(c1)OCCO2)n1nnc2ccccc2c1=O	–	57	101	–	–	–
CC(=O)Nc1ccc(NC(=O)c2ccccc2Br)cc1	·	–	·	–	·	–
Cc1ccccc1/C=C/C(=O)c1ccc([N+](=O)[O-])o1	·	·	·	·	·	–
N/C(=N\c1nc2ccccc2o1)NC(=O)/C=C/c1ccccc1	–	·	–	–	–	–
Cc1cccc(NC(=O)c2c(F)c(F)c(F)c(F)c2F)c1	–	–	–	–	–	–
CC(=O)c1cccc(NC(=O)c2sc3nc4n(c(=O)c3c2C)CCCC4)c1	–	49.0	–	–	–	–
CC(C)c1ccc(-c2cc(C(=O)N3N=C(C(F)F)CC3(O)C(F)F)c3ccccc3n2)cc1 (stereo unspecified)	–	–	–	–	111	·
CCOc1ccc2nc(NC(=O)c3cnccn3)sc2c1	–	49.2	–	–	–	–
COc1ccc(NC(=O)N2CCCCC2c2cccnc2)cc1 (stereo unspecified)	–	–	–	–	–	–
Clc1ccc(Cc2noc(-c3cccs3)n2)cc1	–	63	112	–	·	·
O=C(Nc1sc2c(c1C(=O)O)CCCC2)c1cccc(Cl)c1	–	72.9	–	–	–	–
CC(C)(C)N=Cc1cc(-c2ccccc2)sc1O	–	73.5	·	–	·	62.9
O=C(Nc1ccccc1N1CCCC1)c1ccc(N2CCCC2=O)cc1	–	–	–	–	–	–
COc1ccc(NC(=O)CN2C(=O)C(C)Oc3ccccc32)c(OC)c1 (stereo unspecified)	–	–	–	–	–	·
CC(=O)/C(=C/c1ccc(N(C)C)cc1)C(=O)c1ccccc1	–	·	–	–	–	·
COCC(=O)N(C)C[C@H]1Oc2ncc(C#C[C@@H](C)O)cc2C(=O)N([C@@H](C)CO)C[C@@H]1C	·	–	·	·	·	·
O=C(OCC(=O)N1CCN(C(=O)c2ccco2)CC1)c1cc(-c2ccccc2)nc2ccccc12	–	–	–	–	100.8	·
Cc1ccnc(NC(=O)Cc2ccc(-c3ccccc3)cc2)c1	–	·	–	–	–	–
CCOc1ccc(Nc2nc(N)nc(CCl)n2)cc1	?	·	·	–	–	–
COC(=O)c1cc2c(s1)-c1ccc(OC)cc1CC2	–	·	–	–	–	67.0
CCNC(=O)C[C@H]1CC[C@H]2[C@@H](COC[C@@H](O)CN2C(=O)Nc2ccc3c(c2)OCO3)O1	·	53.3	·	·	·	·
O=C(O)c1ccccc1-c1ccc(/C=C2\SC(=O)N(c3ccccc3)C2=O)o1	–	56	·	–	–	–
SMILES	Vif inh	esBAF inh	MITF act	N-glyco inh	PfHsp90 set2	Wnt bcat act
NC(=O)c1c(NC(=O)c2ccc(F)cc2Cl)sc2c1CCC2	–	49.3	–	–	–	–
[O-][N+](=Cc1ccccc1)c1ccc(Cl)cc1	–	·	–	–	–	37.6
O=C1c2ccccc2NC(c2ccco2)N1O (stereo unspecified)	–	–	–	–	–	·
Cc1ccccc1Cn1nnc(C(=O)Nc2ccc3c(c2)OCCO3)c1N	–	68	91	–	–	46
COc1cccc(S(=O)(=O)N(C)C[C@H]2Oc3cc(C#CCC(C)C)ccc3S(=O)(=O)N([C@@H](C)CO)C[C@H]2C)c1	·	–	·	·	·	·
Cc1[nH]c2ccc(C(=O)N3CCN(c4ccccc4Cl)CC3)cc2c1C	–	–	–	–	–	–
COc1ccc(C(=O)/C(=C/N(C)C)S(=O)(=O)c2ccccc2)cc1	–	·	94	–	–	–
CN1C(=O)c2cc(NC(=O)C3CCCC3)ccc2OC[C@H]2O[C@H](CC(=O)O)CC[C@@H]21	·	–	·	·	·	·
CSc1nnc(-c2ccc(Cl)cc2Cl)o1	–	51.2	–	–	–	·
CN(C)c1cc2c(c(N(C)C)c1)C(=O)c1ccccc1C2=O	–	–	–	–	–	–
O=C(Nc1cccc(S(=O)(=O)N2CCCCC2)c1)c1cc([N+](=O)[O-])ccc1N1CCOCC1	–	·	–	–	–	–
CCOC(=O)C1CCN(C(=O)c2cc(COc3ccc(F)cc3F)on2)CC1	–	·	111	–	·	–
